An excerpt weighted towards active compounds, which were near 7.6% of everything screened.
KB-3-1 tox: kills parental KB-3-1 adenocarcinoma cells | hit rate 1.4% among 400,000 | Potency, µM (series often up to 46.1 µM), most hits filed as cytotoxic | KB-3-1 viability, CellTiter-Glo ATP luminescence, 72 h | AID 1347075; note: potency is the fitted concentration of half-maximal effect; % is set by controls: 0 for no effect and ±100 for the full control effect; nearly all actives have a fitted effect of over 60% in size
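Multi-concentration cytotoxicity screen in KB-3-1 cells grown in DMEM lacking phenol red with 10% FBS. After 72 h at 37 °C with compound, ATP-dependent luminescence was recorded.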
hERG WT inh: KCNH2 (human, wildtype) channel inhibition; AID 720551; U2OS, BacMam KCNH2, thallium flux FluxOr; stronger effect = lower value; activity change, % at 1.84 µM; Q12809; hit rate 0.37% among 340,000;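 active = maximum activity change below -70%; inconclusive = maximum activity change between -70% and -50%; inactive = maximum activity change above -50%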; note: % is set by controls: 0 for no effect and ±100 for the full control effect
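U2OS cells were transduced with wild-type KCNH2 virus (2.03 x 10^8 / mL) for 4 h at room temperature, then cultured overnight at 37 C. Thallium flux was read with FluxOr dye. Rate constants were normalized to DMSO controls.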
KB-V1 MDR tox: KB-V1 MDR subline cytotoxicity | KB-V1 MDR cells viability, CellTiter-Glo, 72 h | Potency, µM (doses to about 46.1 µM), most hits filed as cytotoxic | hit rate 3.4% among 400,000 | AID 1347076; note: potency is the fitted concentration of half-maximal effect; % is set by controls: 0 for no effect and ±100 for the full control effect; nearly all actives have a fitted effect of over 60% in size
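KB-V1 MDR subline cells in DMEM (phenol-red free, 10% FBS) exposed to compounds in qHTS concentration series for 72 h at 37 degrees C. Viability read by CellTiter-Glo luminescence; concentration-effect curves fitted after normalization and correction.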
SW480 rerep: inducers of DNA re-replication in SW480 colon cancer cells. Potency, µM (top dose mostly 46.1 µM), for the others: at the top dose re-replication activation, most hits filed as activators. AID 624297. SW480 DNA re-replication, Hoechst DNA content imaging, 48 h. hit rate 1.8% among 340,000; note: potency is the fitted concentration of half-maximal effect; % of control where 0% means no effect; nearly all actives have a fitted effect of over 55% in size
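Readout is total intensity of Hoechst-stained nuclei, excited at 405 nm and collected at 500-530 nm. Compound treatment lasted 48 hr at 37 C in 5% CO2 before staining.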
MCF10A rereplic: induces DNA re-replication in MCF 10a normal breast cells; Potency, µM (doses to about 46.1 µM), for the others: at the highest dose activity, positive = re-replication, hits mostly activators; hit rate 2.9% among 350,000; MCF 10A DNA re-replication, Hoechst nuclear intensity, 48 h; note: potency is the fitted concentration of half-maximal effect; % of control where 0% means no effect; nearly all actives have a fitted effect of over 50% in size
KCNH2 3.1 block: inhibitors of human KCNH2 3.1 potassium channel isoform. U2OS KCNH2 3.1, thallium flux FluxOr; stronger effect = lower value. activity change, % (tested at about 1.8 µM). hit rate 0.95% among 340,000;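 active = maximum activity change below -70%; inconclusive = maximum activity change from -70% to -50%; inactive = maximum activity change above -50%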;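 note: thallium influx rate constant from kinetic fluorescence after stimulation buffer; % is set by controls: 0 for no effect and ±100 for the full control effect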
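Virally transduced U2OS (3.1 isoform, 4 h infection in dark at RT) → overnight 37 C → FluxOr + Red40 in HBSS/HEPES, 45 min → stimulation buffer, 2 min kinetic read → rate constant vs DMSO controls.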
The depositor's hits bear a star. Unless noted, calls come from the whole dose curve; as a rule, active = well fitted curve in the direction sought with a large enough effect; inconclusive = small, poorly fitted or top-dose-only effect, or another doubt; inactive = no such curve, though single readings can be large; an effect the other way counts as inactive or inconclusive.

Screening Cc1ccc(C)c(S(=O)(=O)N2CCN(C(=O)c3cc(-c4cccs4)nn3-c3ccccc3)CC2)c1 returned KB-3-1 tox inconclusive, hERG WT inh -4.1, KB-V1 MDR tox 6.51µM*, SW480 rerep -0.5%, MCF10A rereplic inconclusive and KCNH2 3.1 block -23.7.
CCN1CCN(S(=O)(=O)c2ccc(Cl)c(C(=O)N(CC)Cc3ccccc3)c2)CC1 was read as KB-3-1 tox inactive, hERG WT inh -5.1, KB-V1 MDR tox inconclusive, SW480 rerep -5.2%, MCF10A rereplic -1.8% and KCNH2 3.1 block -5.5.
`COc1cccc(N=c2oc3ccccc3cc2-c2nc3ccccc3[nH]2)c1` gave KB-3-1 tox inactive, hERG WT inh -4.2, KB-V1 MDR tox 18.4µM*, SW480 rerep 18.6%, MCF10A rereplic 11.2% and KCNH2 3.1 block -15.1.
Screening COc1ccc(CC(=O)NCc2ccccc2)cc1 returned KB-3-1 tox inconclusive, hERG WT inh 9.0, KB-V1 MDR tox inactive, SW480 rerep inconclusive, MCF10A rereplic 7.31µM* and KCNH2 3.1 block -0.8.
For CN(C)C(=O)c1ccc2c(c1[N+](=O)[O-])C(=O)c1ccccc1C2=O the results were KB-3-1 tox inactive, hERG WT inh -5.7, KB-V1 MDR tox inconclusive, MCF10A rereplic inconclusive and KCNH2 3.1 block -0.4.
O=C(c1cc2ccccc2cc1O)N1CCN(c2cccc(Cl)c2)CC1 was read as KB-3-1 tox inactive, hERG WT inh 3.1, KB-V1 MDR tox inactive, SW480 rerep -5.2%, MCF10A rereplic inconclusive and KCNH2 3.1 block 2.1.
For O=[N+]([O-])c1cccc(OCCN2CCC(Cc3ccccc3)CC2)c1 the results were KB-3-1 tox inactive, hERG WT inh 4.5, KB-V1 MDR tox inactive, SW480 rerep 0.7%, MCF10A rereplic inconclusive and KCNH2 3.1 block -70.5*.
Screening COc1cc(OC)c2c(-c3cccc(-c4ccc(NC(C)=O)cc4)c3)cc(=O)oc2c1 returned KB-3-1 tox inactive, hERG WT inh -2.5, KB-V1 MDR tox inactive, SW480 rerep 9.2µM* and MCF10A rereplic inconclusive.
`Cc1c(C(=O)CN2CCN(c3ccccc3)CC2)c2ccccc2n1C` gave KB-3-1 tox inactive, hERG WT inh inconclusive, KB-V1 MDR tox inactive, SW480 rerep -8.4%, MCF10A rereplic 9.6% and KCNH2 3.1 block -9.8.
O=C1/C(=C/c2ccc(F)cc2)Oc2cc(OC(=O)N3CCOCC3)ccc21 was read as KB-3-1 tox inactive, hERG WT inh -5.4, KB-V1 MDR tox inactive, SW480 rerep -7.3%, MCF10A rereplic -2.6% and KCNH2 3.1 block 1.4.
Screening CCN(CC(=O)Nc1c(F)cccc1F)C(=O)c1ccc(S(=O)(=O)N2CCCCCC2)cc1 returned KB-3-1 tox inactive, hERG WT inh 1.7, KB-V1 MDR tox inconclusive, SW480 rerep -5.1%, MCF10A rereplic 2.2% and KCNH2 3.1 block 0.7.
COC(=O)c1ccc2c(=O)[nH]c(COC(=O)c3c(-c4ccccc4Cl)noc3C)nc2c1 was read as KB-3-1 tox inactive, hERG WT inh -11.7, KB-V1 MDR tox inconclusive, SW480 rerep 3.7%, MCF10A rereplic inconclusive and KCNH2 3.1 block -4.1.
Cc1cc(C(=O)NNc2ccc(C)c(C)c2)no1 was read as KB-3-1 tox inconclusive, hERG WT inh -16.3, KB-V1 MDR tox inconclusive, SW480 rerep inconclusive, MCF10A rereplic 16.4µM* and KCNH2 3.1 block -12.7.
Screening CCOC(=O)C1CCN(C(c2cccnc2)c2c(NC(=O)c3ccco3)sc(C)c2C)CC1 (stereo unspecified) returned KB-3-1 tox 3.26µM*, hERG WT inh -6.9, KB-V1 MDR tox 2.91µM*, SW480 rerep inconclusive, MCF10A rereplic inconclusive and KCNH2 3.1 block -0.2.
Cc1cc(=O)[nH]c(N=N/C(=N/Nc2ccccc2C)c2ccccc2)n1 was read as KB-3-1 tox 4.61µM*, hERG WT inh -3.4, KB-V1 MDR tox inactive, SW480 rerep 5.17µM*, MCF10A rereplic 19.4% and KCNH2 3.1 block -2.8.
